The source of these data is ChEMBL document CHEMBL4513216, “Probing the Open Global Health Chemical Diversity Library for Multistage-Active Starting Points for Next-Generation Antimalarials” (ACS Infect Dis, 2020).

About 2,700 (4%) of roughly 68,000 compounds showed an effect of 50% or more. Shown is part of a subset that was picked to be rich in strong results.

For the assay, the system named is Plasmodium berghei. Kind of assay: Screen against P. berghei liver stage (PbLuc), transformed with Luciferase, at 2uM. It counts as functional, HepG2. As to conditions: tested at 2 uM.
Take `Cc1cccc(CNc2n[nH]c(C)n2)c1`: the INHIBITION was found to be 14.11%.

In the case of `O=C(CCn1c(C(F)(F)F)cc2cccnc21)N1CCOCC1`, the INHIBITION is 48.65%.

On to `Cn1cc2c(n1)C(CNC1CCOCC1)OCC2` (stereo not given), for which the INHIBITION is listed as -10.78%.

`CSC1=Nc2c(cnn2-c2ccc(C)cc2)C2=NCCCN12`: the INHIBITION was found to be 44.7%.

Consider `N#Cc1cccc(N2CCC3(CCC(=O)N(CC(N)=O)C3)CC2)n1`, for which the INHIBITION is on record as -30.57%.

On to `O=C(N1CCOCC1)N1CCc2ncnc(NC3CCC3)c2CC1`, for which the INHIBITION turned out to be 24.36%.

As to `Cc1nc2n(n1)CC(Nc1nc(C(F)(F)F)nc3ccccc13)CC2` (stereo not given), the INHIBITION was found to be 19.12%.

With `CC1CCCN(C(=O)Cn2cc(I)cn2)C1` (stereo not given), the INHIBITION came out at 37.18%.

`CC(Oc1ccccc1)C(=O)N1CCCN(Cc2nccn2C)CC1` (stereo not given): the INHIBITION is -12.05%.

For `Cc1nn(-c2ccccc2)c2c1c(C(F)F)cc(=O)n2CC(=O)O`, the INHIBITION is 13.39%.

For `CNCC[C@H]1CC(C)(C)Oc2ccc(C)cc21`, the INHIBITION turned out to be -7.01%.

With `N#CCCN(C(=O)CCc1cccnc1)c1ccc2c(c1)OCCO2`, the INHIBITION worked out at 33.26%.

In the case of `O=C(CC1CC1)N[C@@H]1CN(Cc2ccco2)C[C@@H]2CCCO[C@@H]21`, the INHIBITION was 52.55%.

On to `CN(Cc1ccoc1)C(=O)CN1C(=O)OC(C)(C)C1=O`, for which the INHIBITION is 0.85%.

In the case of `CCN(Cc1cccs1)C(=O)c1ccc(=O)n(C)c1`, the INHIBITION was determined as 50.59%.

On to `CCN(CC)C(=O)c1nc2c(s1)CCN(Cc1cccc(OC)c1)CC2`, for which the INHIBITION is reported as 1.08%.

Regarding `O=c1c(NCCNCCO)c(N2CCN(c3ccccc3)CC2)c1=O`, the INHIBITION is listed as -11.72%.

Turning to `Cc1nc(N2CCN(C(=O)c3ccncc3)CC2)c2c(n1)c(C)nn2C`, the INHIBITION amounted to 4.87%.

`Cc1cc(CN2CCc3nn(C)c(=O)cc3C2)on1`: the INHIBITION was found to be -2.31%.

On to `CCOc1ccccc1CNC(=O)NCC(c1cnn(C)c1)N(C)C` (stereo not given), for which the INHIBITION is recorded as 71.95%.

As for `COC[C@]12COC[C@H]1CN(C(=O)C1CC(F)(F)C1)C2`, the INHIBITION came to -22.65%.

For `CO[C@@H]1CCN(C(=O)c2ccsc2)[C@@H]2CN(CC3CC3)C[C@@H]21`, the INHIBITION was determined as 54.01%.

In the case of `O=C(Cc1cccc(F)c1)NCCNCC1CNc2ccnn2C1` (stereo not given), the INHIBITION was -7.45%.

Turning to `Cc1ccc(C(=O)N2CCn3c(COCC4CC4)cnc3C2C)nc1` (stereo not given), the INHIBITION was -4.95%.

As for `COc1cc(CNc2cnn(CC(F)F)c2)ccc1O`, the INHIBITION is on record as 19.18%.

In the case of `CNc1nc2c(s1)C(c1ccccc1F)CC(=O)N2` (stereo not given), the INHIBITION is reported as -37.62%.

`c1cncc(COCc2nnc3n2CCN(Cc2cccs2)C3)c1`: the INHIBITION is 29.95%.

As for `COc1ccc(CC(=O)N2CCC(c3nncn3C)CC2)cc1F`, the INHIBITION is listed as 54%.

`O=C(O)c1nnn(Cc2cccc(C(F)(F)F)c2)c1-c1ccccn1`: the INHIBITION amounted to 55.25%.

Turning to `O=C(COCc1nc(-c2ccncc2)no1)N1CCCCC1`, the INHIBITION came to 27.89%.

For `CC1(C)COCCN1C(=O)CCc1nc(-c2ccccn2)no1`, the INHIBITION is -4.89%.

On to `O=C(C1CC1)N1CCC2(CCN2Cc2ccc(F)cc2)C1` (stereo not given), for which the INHIBITION was determined as 31.52%.

`Cc1nn(CCC(=O)NC2CCCOC2)c(C)c1C` (stereo not given): the INHIBITION amounted to -3.15%.

For `CN(C)C(=O)CN1CCC2(CCN(C(=O)N(C)C)CC2)C1=O`, the INHIBITION turned out to be 54.01%.

Take `C[C@H]1C[C@H]2CN(Cc3ccccn3)CC[C@@H]2O1`: the INHIBITION turned out to be 66.23%.

Take `CCCc1cc(CNC2CCN(c3cc(C(C)C)nc(C)n3)CC2)on1`: the INHIBITION came out at -8.34%.

Turning to `Cc1nc(-c2cc(Cl)c3c(c2)CC(CN)O3)c[nH]1` (stereo not given), the INHIBITION came to 74.44%.

For the molecule `Cc1cccc(N2CCN(CCC(=O)NCc3cnc(C)cn3)CC2)c1`, the INHIBITION amounted to -39.01%.

Consider `Cc1ccccc1S(=O)(=O)NC(=O)C1(c2ccccc2)CCC1`, for which the INHIBITION came out at 28.54%.

With `CCn1c(CN(C)C)nnc1C1CCN(Cc2ccncc2)CC1`, the INHIBITION came out at 11.74%.

With `COCCN1CCN(C(C)C(=O)Nc2ccnn2C(C)C)CC1` (stereo not given), the INHIBITION is 23.86%.

Turning to `CN(C(=O)c1ccon1)[C@@H]1CCC[C@@H](Oc2ccccc2)[C@@H]1O`, the INHIBITION is recorded as 44.9%.

Turning to `O=C(COC1CCCCC1)Nc1ccn(CCc2ccncc2)n1`, the INHIBITION was 13.99%.

As to `Cc1nc(C)c(CC(=O)NCc2cccnc2OC2CCCC2)c(=O)[nH]1`, the INHIBITION is listed as -10.1%.

Take `NC(=O)CCn1ccc(NC(=O)c2ccc(OCC3CC3)cc2)n1`: the INHIBITION is reported as -52.01%.

As to `CCc1nc(N2CCN(c3ncccn3)CC2)c2cnn(C)c2n1`, the INHIBITION is recorded as 51.48%.

Turning to `COc1ccc(-c2cnc(CN3CCCC3Cn3cccn3)o2)cc1` (stereo not given), the INHIBITION was determined as -36.73%.

In the case of `Cn1ncc2c1CCCC2NCc1ccc(Cl)s1` (stereo not given), the INHIBITION is recorded as -21.31%.

Regarding `CCn1cc(-n2cc3nc(N4CCOCC4)[nH]cc-3c2=O)cn1`, the INHIBITION is 37.89%.

In the case of `CS(=O)(=O)c1cccc(C(N)c2ccccc2)c1` (stereo not given), the INHIBITION is listed as 35.65%.

As to `Cc1ccc2[nH]c(C3CCN(C)CC3)nc2c1`, the INHIBITION is -5.34%.

For the molecule `c1ccc(C[C@H]2CN(Cc3nccs3)CC[C@@H]2OCC2CC2)cc1`, the INHIBITION is on record as 41.79%.

In the case of `Cc1nc(N2CCOCC2)nc2c1COCC21CCN(CC(C)C)C1` (stereo not given), the INHIBITION was determined as 53.55%.

Regarding `COC(=O)CC(NC(=O)CCn1cccn1)c1ccc(C)cc1` (stereo not given), the INHIBITION is recorded as 60.13%.

On to `O=C([C@H]1COC[C@H]2CN(C3CCOCC3)C[C@H]21)N1CCCCO1`, for which the INHIBITION was -3.25%.

Take `Cc1ccccc1OCC(O)CN1CCC(Cn2cccn2)CC1` (stereo not given): the INHIBITION is 33.22%.

Take `Cc1ccc(NC2CCN(C(=O)CN(C)C3CC3)CC2)nn1`: the INHIBITION is 21.31%.

Turning to `CCCN1CCN(c2nc(N)nc3c2nc(C)n3C)CC1`, the INHIBITION is given as 9.85%.

As to `CCOCC1c2c(ncn2C)CCN1C(=O)c1cnc(C)cn1` (stereo not given), the INHIBITION is -6.19%.

Turning to `CN(C)c1ccc(C(=O)N2CCCN(Cc3cscn3)CC2)nn1`, the INHIBITION is reported as -11.33%.

Consider `CCC(c1nc(CC(C)C)nn1-c1ccccn1)n1cccn1` (stereo not given), for which the INHIBITION is recorded as -72.12%.

As for `CNC(=O)c1cccc(NC(=O)NCc2ccccc2)c1C`, the INHIBITION amounted to -7.16%.

On to `Cc1nn(CC(=O)N(C)Cc2nncn2C(C)C)c(=O)c2ccccc12`, for which the INHIBITION is reported as -0.47%.

Regarding `CN(C)C1CCCN(C(=O)NCCC(=O)N2CCCCCC2)C1` (stereo not given), the INHIBITION is recorded as -17.01%.

In the case of `Cc1occc(=O)c1OCc1noc(C(=O)NC(C)C)n1`, the INHIBITION amounted to 2.06%.
